Assay results reported in PubChem BioAssay (NCI).
The panel holds about 79,000 compounds, 15% with a hit somewhere; the sample as a whole holds those more often. Unmarked numbers belong to inactive results. Calls of active or inactive are those of the source. No stated cut-off is given here; in the data, active means growth inhibition above about 70%; inactive means the rest.

Legend:
[1] = NCI Yeast Anticancer Drug Screen. Data for the rad50 strain (AID 155);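 further: 0% = growth of vehicle-only cultures of the same strain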; settings: S. cerevisiae rad50 strain growth inhibition, hits give high values
Summary of the method: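 DNA repair mutant yeast, compound exposure, growth read-out; inhibition is taken relative to vehicle.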

[2] = NCI Yeast Anticancer Drug Screen. Data for the mec2-1 strain (AID 157); settings: S. cerevisiae mec2-1 strain, hits give high values
Summary of the method: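 Test agents were screened against the mec2-1 yeast strain, with defined DNA repair or cell cycle alteration. Growth was scored as inhibition against vehicle-only controls.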

[3] = NCI Yeast Anticancer Drug Screen. Data for the sgs1 mgt1 strain (AID 161);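 further: 0% = growth of cultures given vehicle only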; settings: S. cerevisiae sgs1 mgt1 strain, hits give high values
Summary of the method: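 Genetically altered yeast, compound exposure, growth inhibition relative to vehicle.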

[4] = NCI Yeast Anticancer Drug Screen. Data for the cln2 rad14 strain (AID 165);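 further: 0% = growth equal to vehicle treated cultures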; settings: S. cerevisiae cln2 rad14 strain, hits give high values
Summary of the method: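 Growth of compound-exposed yeast (cln2 rad14 genotype) measured and expressed as inhibition relative to vehicle.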

[5] = NCI Yeast Anticancer Drug Screen. Data for the bub3 strain (AID 167); settings: S. cerevisiae bub3 mutant strain, hits give high values
Summary of the method: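 In this screen, a yeast mutant lacking normal mitotic checkpoint function is challenged with compound. Relative growth versus vehicle gives the inhibition value.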

[6] = NCI Yeast Anticancer Drug Screen. Data for the mlh1 rad18 strain (AID 175); settings: S. cerevisiae mlh1 rad18 strain growth inhibition, hits give high values
Summary of the method: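 In this whole-cell yeast screen, a strain with altered DNA damage repair is challenged with compound, and its growth is measured against matched vehicle-treated controls.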

[7] = at 5.0 µM (retest, dose inferred, filed as 0.5)
[8] = at 50.0 µM (retest, dose inferred, filed as 5.0)

SMILES	growth inhibition [1, 7]	growth inhibition [1, 8]	growth inhibition ([1]; at 50.0 µM)	growth inhibition [2, 7]	growth inhibition [2, 8]	growth inhibition ([2]; at 50.0 µM)	growth inhibition [3, 7]	growth inhibition [3, 8]	growth inhibition ([3]; at 50.0 µM)	growth inhibition [4, 7]	growth inhibition [4, 8]	growth inhibition ([4]; at 50.0 µM)	growth inhibition [5, 7]	growth inhibition [5, 8]	growth inhibition ([5]; at 50.0 µM)	growth inhibition [6, 7]	growth inhibition [6, 8]	growth inhibition ([6]; at 50.0 µM)
CCOC(=O)C1=C(N)OC(c2ccccc2)=C(C#N)C1c1ccc(C)cc1 (configuration not stated)	8%	90% (active)	96.1% (active)	4%	91% (active)	97% (active)	11%	92% (active)	97.3% (active)	0%	86% (active)	96.6% (active)	-4%	87% (active)	96.3% (active)	3%	90% (active)	96.5% (active)
O=C1c2cccc(S(=O)(=O)O)c2C(=O)c2cccc([N+](=O)[O-])c21	2%	30%	31.1%	0%	31%	23%	5%	45%	16.3%	-1%	28%	-8.35%	-1%	25%	16.6%	6%	40%	69.1%
O=C(Oc1cc(Cl)c(Cl)cc1Cl)c1ccco1	0%	-1%	-1.8%	4%	5%	-5.4%	0%	-3%	23.9%	3%	-5%	-10.2%	30%	18%	84.8% (active)	1%	-4%	-0.9%
CNC(=O)c1cccc2c(Nc3ccc(NS(C)(=O)=O)cc3OC)c3cccc(C)c3nc12	47%	93% (active)	75.8% (active)	17%	95% (active)	-0.8%	12%	66%	-4.45%	30%	57%	-0.4%	19%	91% (active)	-37.2%	19%	86% (active)	-24.5%
CCCc1cc(-c2ccc(O)c(CCC)c2)ccc1O	92% (active)	99% (active)	99.6% (active)	98% (active)	99% (active)	99.7% (active)	90% (active)	99% (active)	99.5% (active)	96% (active)	99% (active)	99.3% (active)	99% (active)	100% (active)	99.7% (active)	96% (active)	99% (active)	99.2% (active)
COc1ccc2c(c1)CCCN2S(=O)(=O)c1ccc(N)cc1	-1%	18%	45.5%	-3%	5%	27.1%	-2%	16%	36.8%	0%	13%	-6.65%	3%	49%	32.2%	-2%	12%	47%
CCOCCNc1ncnc2c1cnn2C	2%	-5%	-1.1%	-4%	-3%	-18.4%	-16%	-6%	13.1%	-5%	-1%	-0.35%	0%	2%	8%	3%	-1%	39%
O=[N+]([O-])C12CCCCC1([N+](=O)[O-])CCCC2 (configuration not stated)	-1%	41%	62.9%	-5%	30%	21.6%	-3%	33%	35.5%	-9%	22%	31.1%	-1%	65%	84.8% (active)	0%	28%	37.8%
O=C1C=C(c2ccccc2)S(=O)(=O)c2c(O)cccc21	88% (active)	100% (active)	99.6% (active)	76% (active)	100% (active)	99.6% (active)	80% (active)	100% (active)	99.5% (active)	46%	99% (active)	99% (active)	71% (active)	99% (active)	99.2% (active)	94% (active)	100% (active)	99.7% (active)
